This is an account of results in the supplement of paper PMC11417369.

± gives the standard deviation of the averaged measurements. In all, about 25,000 sequences were measured (“ln(normalized median fluorescence intensity)”: median about 8.6, highest 2% from about 10 on). Shown is part of a subset that was picked to be rich in the highest values.

This test relates to PfAP2-EXP AP2 domain (GST-tagged). Kind of test: gcPBM binding intensity (ln(normalized median fluorescence intensity)); higher = stronger DNA binding. The method in brief: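 Plasmodium falciparum DNA-binding domains carrying a GST tag were expressed in E. coli and applied for 1 h, at about 25 μg on average, to an Agilent 4 × 180k array. The array held primer-extended double-stranded 36-bp intergenic genomic probes together with negative controls, and binding took place in 1× PBS with 1% milk, 0.2 mg/ml BSA, 0.5% salmon testes DNA and 0.03% Triton X-100. An Alexa488 anti-GST antibody detected bound protein, and the array was scanned at 488 nm. Binding intensity is taken as the highest Masliner-normalised natural-log median intensity across replicate spots of either probe orientation.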
As to “AAATGAATTATATAATATATATAAATAAATAAATAA [CACACA_negctrl_site359]”, the “gcPBM binding intensity (ln)” value was 8.46 ± 0.18. With “AGATAAAAAAAGTACACACACACATATATATATATA [CACACA_site3072]” the figure was 10.2 ± 0.26; with “TATATAGAGAGATATGCACACTGTATGAATGCCCCC [CACACA_site5476]”, 10.3 ± 0.38; with “ACTACATAATATTTACGTACCTAAAAAATTCTTATA [XGTACX_site509]”, 8.51 ± 0.33.

As to “AATAATTTTTTAAACACACACACATATATATATATA [CACACA_site95]”, the “gcPBM binding intensity (ln)” value is 10.1 ± 0.3. Turning to “TAATTTTTTTTAATAACACACATATATATATATATA [CACACA_site813]”, the “gcPBM binding intensity (ln)” value was 10.47 ± 0.042. Regarding “TAAAGAAATAAATACATACACACATATATATATATA [CACACA_site3363]”, the “gcPBM binding intensity (ln)” value is 10.2 ± 0.5. To “ACATCTCTTATATATTCACACACATATATATAATTA [CACACA_site8424]” belongs 8.82 ± 0.35; to “TATTACATTGTTGAATGTACTCATTTAAAATTTATA [XGTACX_site7987]”, 8.34 ± 0.38; to “AAAAAAAAAAAAAAAACACACATATATGTATATATA [CACACA_site3276]”, 8.28 ± 0.5.

For the sequence “GTAATTTTTTTCTATACACACATATATATAATATAT [CACACA_site2655]”, the “gcPBM binding intensity (ln)” value came to 8.74 ± 0.32. To “GCATATATTATATATTTATTTATTTTTTTTTTTTAA [GTGCAC_negctrl_site193]” belongs 8.32 ± 0.46; to “CCAACTAAAAAGGAATGTACATAGTTATGGTTGGAA [XGTACX_site8762]”, 9.04 ± 0.47. With “TACCTATACAGACACACACACACACGCCCACAAAAA [CACACA_site6375]” the figure was 8.77 ± 0.35; with TTGTGTACATATTAAGTGCATATATATATATATATA, 10.4 ± 0.33.

Consider ATTTTTTTCTTAGGAGTGCACTTATATTTATTTTAT, for which the “gcPBM binding intensity (ln)” value was 9.12 ± 0.11.

For the sequence “ATATTTATTTATTTATGTACGCACACAGTTGATATT [XGTACX_site5808]”, the “gcPBM binding intensity (ln)” value is 8.92 ± 0.4. To “AATAAATAAATAAGTACACACATATAAATATAAATA [CACACA_site6271]” belongs 8.69 ± 0.27; to “TATACTTTATATATTTTGTATATATATTTTTTTTAT [TGCATGCA_negctrl_site530]”, 8.43 ± 0.31; to “CATTTATATATATACACACACACAAAAAAAAAAAAA [CACACA_site2645]”, 8.44 ± 0.49. With “TTTATAAAAATGAACACACACATATATATATATATA [CACACA_site3493]”, the “gcPBM binding intensity (ln)” value is 10.4 ± 0.3.

Turning to “CATATATAATAATATTGTACATATATAATAATAATA [XGTACX_site3338]”, the “gcPBM binding intensity (ln)” value was found to be 8.4 ± 0.35.

Turning to “CATATACATTGTATATGTACATATATATATATATAT [XGTACX_site3772]”, the “gcPBM binding intensity (ln)” value was found to be 10.1 ± 0.36.

Consider “TTAATCCTTTTTAAAAGTACACATATATATATATAT [XGTACX_site962]”, for which the “gcPBM binding intensity (ln)” value stood at 10.2 ± 0.38. As for “TTTATTTTTTGTGGCACACAGAAGAAACAAGAACAA [CACACA_site1696]”, the “gcPBM binding intensity (ln)” value came to 9.12 ± 0.35. Turning to “CTCATAATTTCTGAACGTACGTATTTCTCATTTTTA [XGTACX_site7296]”, the “gcPBM binding intensity (ln)” value stood at 8.83 ± 0.44. As to “AAAATGAAATATGTTATATATATATATATATATATA [CACACA_negctrl_site1752]”, the “gcPBM binding intensity (ln)” value came out at 9.9 ± 0.4. Regarding “AAGATATGAGGGAATACACACATATATATATATATA [CACACA_site1581]”, the “gcPBM binding intensity (ln)” value turned out to be 10.2 ± 0.43.

For “ACATTATATAAAATATGTACACATAAATAAATAAAT [XGTACX_site5031]”, the “gcPBM binding intensity (ln)” value came out at 8.73 ± 0.41. With “CTCATCCTTACATACACACACATATATTTATTTATA [CACACA_site6202]” the figure was 8.99 ± 0.39; with “TATGTAACAAAAAAAAGTACACATATATATAGTGTA [XGTACX_site7772]”, 8.52 ± 0.39. With “AAAAAAAAAAAAAACACACACACACCCACATATACA [CACACA_site2663]” the figure was 8.53 ± 0.2; with “ACATATATATAATATATATATCATCATATTTTCTTA [CACACA_negctrl_site853]”, 8.27 ± 0.39; with “AAAAAAAAAAAAAAGAGTACATTTATTTATATATCT [XGTACX_site2381]”, 8.23 ± 0.19. To “ATTAAATACTTCGATTGTACAATTTTTTTTTTTTTT [XGTACX_site832]” belongs 8.59 ± 0.59. Regarding “TTTAATTTTCCCTTCACACATAATATATATCTGTAT [CACACA_site5370]”, the “gcPBM binding intensity (ln)” value amounted to 8.7 ± 0.43. With “AATGGTAATCCACATACACACACACCGACACATATA [CACACA_site8876]” the figure was 8.72 ± 0.49.

On to “AACAGACGAAGACACACACACATATATATATATATA [CACACA_site1020]”, for which the “gcPBM binding intensity (ln)” value was found to be 10.2 ± 0.21. For the sequence “AAAAGATAATTATGCACACACACACCCAGACACAAC [CACACA_site5428]”, the “gcPBM binding intensity (ln)” value came to 9.11 ± 0.4. With “ATATAGAACACCTGTGCATGCAAGTGCTAAAAAATT [TGCATGCA_site213]” the figure was 10.175 ± 0.007; with “ATATATATATATATATGTACATATGTTTGTTTCCGC [XGTACX_site5167]”, 10.3 ± 0.21; with “TATGTGCCAAAACACACACACATATATATATATATA [CACACA_site469]”, 10.2 ± 0.11.

On to “AGGATATGCAGACACACACACATATATATATATATA [CACACA_site2201]”, for which the “gcPBM binding intensity (ln)” value was found to be 10.3 ± 0.41.

As for “AAAAAAAAAAAAAATACACACATATAAATATAAATA [CACACA_site6189]”, the “gcPBM binding intensity (ln)” value worked out at 8.3 ± 0.49. To “AAGATATGAGGGAATACACACATATTTATATTTATA [CACACA_site6846]” belongs 8.26 ± 0.38.
